Reference: PubChem BioAssay (NCATS)
Records with an inconclusive call do not appear. Where a call stands in place of a potency, no number is given. Activity calls are given as the source filed them. Calls come from the whole dose curve; as a rule, active = well fitted inhibition curve with a large enough effect; inconclusive = small, poorly fitted or top-dose-only effect; inactive = flat fitted curve, though single readings scatter.

What was measured:
Assay in all cases: qHTS profiling for inhibitors of Plasmodium falciparum proliferation (AID 504749); note: nearly all actives have a fitted effect of over 60% in size
Settings in all cases: P. falciparum in erythrocytes, SYBR Green DNA, 72 h; series mostly up to 28.7 µM
CP305 = test system: CP305
Summary of the method: (§1)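 P. falciparum-infected erythrocytes (0.3% parasitemia, 2.5% hematocrit final) were exposed to compounds for 72 h at 37 C in 5% CO2, then lysed with SYBR Green buffer overnight at room temperature; parasite DNA fluorescence was normalized to artemisinin and DMSO controls.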

CP315 = test system: CP315
Summary of the method: as §1

CP325 = test system: CP325
Summary of the method: as §1

CP329 = test system: CP329
Summary of the method: as §1

CP335 = test system: CP335
Summary of the method: as §1

DFO2036 = test system: DFO2036
Summary of the method: as §1

DIV14 = test system: DIV14
Summary of the method: as §1

DIV17 = test system: DIV17
Summary of the method: as §1

DIV30 = test system: DIV30
Summary of the method: as §1

Dd2 = test system: Dd2
Summary of the method: as §1
Potency is the fitted concentration of half-maximal effect.

Row | Compound | Potency (CP305) | Potency (CP315) | Potency (CP325) | Potency (CP329) | Potency (CP335) | Potency (DFO2036) | Potency (DIV14) | Potency (DIV17) | Potency (DIV30) | Potency (Dd2)
1 | CCCCC | inactive | inactive | inactive | inactive | inactive | inactive | inactive | inactive | inactive | inactive
2 | CCOc1ccc(NC(=S)Nc2ccc(OCC)cc2)cc1 | inactive | inactive | inactive | inactive | inactive | inactive | inactive | inactive | inactive | inactive
3 | CC(C)=CCC/C(C)=C/CC/C(C)=C/CC/C=C(\C)CC/C=C(\C)CCC=C(C)C | inactive | inactive | inactive | inactive | inactive | inactive | inactive | inactive | inactive | inactive
4 | CC(C)c1ncc([N+](=O)[O-])n1C | inactive | inactive | inactive | inactive | inactive | inactive | inactive | inactive | inactive | inactive
5 | Cc1ccccn1 | inactive | inactive | inactive | inactive | inactive | inactive | inactive | inactive | inactive | inactive
6 | CCc1ccc(S(=O)(=O)O)cc1 | inactive | inactive | inactive | inactive | inactive | inactive | inactive | inactive | inactive | inactive
7 | CC1=CC(=O)NS(=O)(=O)O1 | inactive | inactive | inactive | inactive | inactive | inactive | inactive | inactive | inactive | inactive
8 | O=C(/C=C/c1cccc(F)c1)NC1CC1 | inactive | inactive | inactive | inactive | inactive | inactive | inactive | inactive | inactive | inactive
9 | C[Se]CC[C@H](N)C(=O)O | inactive | inactive | inactive | inactive | inactive | inactive | inactive | inactive | inactive | inactive
10 | O=C(CCCCCCCCCCCCC1CCCC1)Nc1ccc(S(=O)(=O)c2ccc(NC(=O)CCCCCCCCCCCCC3CCCC3)cc2)cc1 | inactive | inactive | inactive | inactive | inactive | inactive | inactive | inactive | inactive | inactive
11 | CCCCO | inactive | inactive | inactive | inactive | inactive | inactive | inactive | inactive | inactive | inactive
12 | COC1=C(OC)C(=O)C(C/C=C(\C)CC/C=C(\C)CC/C=C(\C)CC/C=C(\C)CC/C=C(\C)CC/C=C(\C)CC/C=C(\C)CC/C=C(\C)CC/C=C(\C)CCC=C(C)C)=C(C)C1=O | inactive | inactive | inactive | inactive | inactive | inactive | inactive | inactive | inactive | inactive
13 | CN=C1C=CC(=C(c2ccc(N(C)C)cc2)c2ccc(N(C)C)cc2)C=C1 | 953 nM (active) | 1070 nM (active) | 953 nM (active) | 757 nM (active) | 301 nM (active) | 398 nM (active) | 1510 nM (active) | 1510 nM (active) | 1690 nM (active) | 282 nM (active)
14 | O=C(O)[C@H]1C(=CCO)O[C@H]2CC(=O)N12 | inactive | inactive | inactive | inactive | inactive | inactive | inactive | inactive | inactive | inactive
15 | Cc1cccc(Nc2ncccc2C(=O)O)c1C | inactive | inactive | inactive | inactive | inactive | inactive | inactive | inactive | inactive | inactive
16 | COc1cc(C)c(/C=C/C(C)=C/C=C/C(C)=C/C(=O)O)c(C)c1C | inactive | inactive | inactive | inactive | inactive | inactive | inactive | inactive | inactive | inactive
17 | CCCCC(CC)COS(=O)(=O)O (stereo not given) | inactive | inactive | inactive | inactive | inactive | inactive | inactive | inactive | inactive | inactive
18 | Cc1cccc(C)c1NC(=O)NC1=CCCN1C | inactive | inactive | inactive | inactive | inactive | inactive | inactive | inactive | inactive | inactive
19 | S=C=Nc1ccc(N=C=S)cc1 | inactive | inactive | inactive | inactive | inactive | inactive | inactive | inactive | inactive | inactive
20 | O=C(O)COc1ccccc1/C=N/NC(=O)c1ccncc1 | inactive | inactive | inactive | inactive | inactive | inactive | inactive | inactive | inactive | inactive
21 | CC(C)[C@@H](N)C(=O)O | inactive | inactive | inactive | inactive | inactive | inactive | inactive | inactive | inactive | inactive
22 | CC(=O)N=c1sc(S(N)(=O)=O)nn1C | inactive | inactive | inactive | inactive | inactive | inactive | inactive | inactive | inactive | inactive
23 | CCCCC[C@H](O)/C=C/[C@H]1[C@H](O)CC(=O)[C@@H]1C/C=C\CCCC(=O)O | inactive | inactive | inactive | inactive | inactive | inactive | inactive | inactive | inactive | inactive
24 | CCc1ncnc2cc(OC)c(OC)cc12 | inactive | inactive | inactive | inactive | inactive | inactive | inactive | inactive | inactive | inactive
25 | CC1C(=O)CC2C3(C)CCC2(C(C)C(=O)O)C(=O)C13 (stereo not given) | inactive | inactive | inactive | inactive | inactive | inactive | inactive | inactive | inactive | inactive
26 | CCC(C)[C@@H](N)C(=O)O (stereo not given in full) | inactive | inactive | inactive | inactive | inactive | inactive | inactive | inactive | inactive | inactive
27 | CO | inactive | inactive | inactive | inactive | inactive | inactive | inactive | inactive | inactive | inactive
28 | CC(=O)Oc1cccc2c1C(=O)c1c(OC(C)=O)cc(C(=O)O)cc1C2=O | inactive | inactive | inactive | inactive | inactive | inactive | inactive | inactive | inactive | inactive
29 | CC/C(=C(/CC)c1ccc(OP(=O)(O)O)cc1)c1ccc(OP(=O)(O)O)cc1 | inactive | inactive | inactive | inactive | inactive | inactive | inactive | inactive | inactive | inactive
30 | CCN(CC)C(=O)c1cccnc1 | inactive | inactive | inactive | inactive | inactive | inactive | inactive | inactive | inactive | inactive
